Results from PMC7862700, “An all-to-all approach to the identification of sequence-specific readers for epigenetic DNA modifications on cytosine”.

What was measured:
Assay in all cases: DAPPL (digital affinity profiling via proximity ligation, sequencing); 10 mM Tris-HCl pH 7.5, 50 mM NaCl, 1 mM DTT, 4% glycerol, room temperature, 30 min; GST-TFs on glutathione beads, 16-mer random dsDNA library, 0.1% formaldehyde crosslink after washing; high values mean tight binding
FLI1 = target: T1, FLI1 (Homo sapiens, UniProt Q01543 1-452); conditions: protein: recombinant; tags: N-terminal GST; dsDNA, one strand shown
T1 sequence: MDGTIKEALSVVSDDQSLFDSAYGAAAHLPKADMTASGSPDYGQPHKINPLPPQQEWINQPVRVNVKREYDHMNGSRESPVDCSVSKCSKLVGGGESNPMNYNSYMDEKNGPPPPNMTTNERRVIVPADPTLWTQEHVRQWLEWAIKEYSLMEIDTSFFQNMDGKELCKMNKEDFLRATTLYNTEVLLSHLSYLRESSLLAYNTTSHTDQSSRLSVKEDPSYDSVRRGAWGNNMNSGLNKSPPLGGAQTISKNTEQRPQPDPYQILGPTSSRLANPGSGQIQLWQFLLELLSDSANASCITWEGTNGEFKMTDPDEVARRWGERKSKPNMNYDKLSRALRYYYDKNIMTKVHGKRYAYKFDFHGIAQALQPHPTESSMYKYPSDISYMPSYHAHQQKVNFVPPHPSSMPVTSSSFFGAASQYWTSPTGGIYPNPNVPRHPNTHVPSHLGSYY
Summary of the method: (§1)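 GST fusions of human transcription factors were expressed in yeast and captured with glutathione beads. Once given DNA barcodes and pooled alongside a tag-only sample, they were incubated for 30 min at room temperature with 200 nmole of a random double-stranded 16-mer DNA library in Tris/NaCl/DTT/glycerol buffer, then washed, crosslinked (0.1% formaldehyde), proximity-ligated, PCR-amplified and sequenced on an Illumina NextSeq500. The binding signal of each hexamer is its read frequency for a factor divided by its frequency for the tag-only sample.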

ELK1 = target: T2, ELK1 (Homo sapiens, UniProt P19419 1-428); conditions: protein: recombinant; tags: N-terminal GST; dsDNA, one strand shown
T2 sequence: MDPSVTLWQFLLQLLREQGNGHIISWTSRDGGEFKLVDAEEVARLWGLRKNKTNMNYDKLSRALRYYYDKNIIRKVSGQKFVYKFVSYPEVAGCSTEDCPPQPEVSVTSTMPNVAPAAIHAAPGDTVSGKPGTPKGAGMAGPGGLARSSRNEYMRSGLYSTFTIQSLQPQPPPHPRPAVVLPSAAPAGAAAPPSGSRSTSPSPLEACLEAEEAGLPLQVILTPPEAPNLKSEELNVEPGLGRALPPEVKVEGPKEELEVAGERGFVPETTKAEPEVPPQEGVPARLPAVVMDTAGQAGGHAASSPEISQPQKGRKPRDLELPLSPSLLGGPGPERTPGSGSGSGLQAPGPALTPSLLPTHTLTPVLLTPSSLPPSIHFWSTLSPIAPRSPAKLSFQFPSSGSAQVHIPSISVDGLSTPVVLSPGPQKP
Summary of the method: as §1

GABPA = target: T3, GABPA (Homo sapiens, UniProt Q06546 1-454); conditions: protein: recombinant; tags: N-terminal GST; dsDNA, one strand shown
T3 sequence: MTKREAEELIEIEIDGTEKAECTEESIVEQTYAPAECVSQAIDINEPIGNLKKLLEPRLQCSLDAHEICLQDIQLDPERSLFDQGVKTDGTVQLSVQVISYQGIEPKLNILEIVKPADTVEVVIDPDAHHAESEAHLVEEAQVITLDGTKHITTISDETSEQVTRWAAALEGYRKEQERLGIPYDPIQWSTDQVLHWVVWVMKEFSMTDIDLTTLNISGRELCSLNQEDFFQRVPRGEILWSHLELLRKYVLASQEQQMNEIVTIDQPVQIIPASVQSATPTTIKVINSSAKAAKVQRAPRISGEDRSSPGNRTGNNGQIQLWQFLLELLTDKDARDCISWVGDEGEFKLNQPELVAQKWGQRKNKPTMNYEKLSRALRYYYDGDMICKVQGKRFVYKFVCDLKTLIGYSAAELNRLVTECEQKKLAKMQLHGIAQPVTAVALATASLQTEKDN
Summary of the method: as §1

ERG = target: T4, ERG (Homo sapiens, UniProt P11308 1-479); conditions: protein: recombinant; tags: N-terminal GST; dsDNA, one strand shown
T4 sequence: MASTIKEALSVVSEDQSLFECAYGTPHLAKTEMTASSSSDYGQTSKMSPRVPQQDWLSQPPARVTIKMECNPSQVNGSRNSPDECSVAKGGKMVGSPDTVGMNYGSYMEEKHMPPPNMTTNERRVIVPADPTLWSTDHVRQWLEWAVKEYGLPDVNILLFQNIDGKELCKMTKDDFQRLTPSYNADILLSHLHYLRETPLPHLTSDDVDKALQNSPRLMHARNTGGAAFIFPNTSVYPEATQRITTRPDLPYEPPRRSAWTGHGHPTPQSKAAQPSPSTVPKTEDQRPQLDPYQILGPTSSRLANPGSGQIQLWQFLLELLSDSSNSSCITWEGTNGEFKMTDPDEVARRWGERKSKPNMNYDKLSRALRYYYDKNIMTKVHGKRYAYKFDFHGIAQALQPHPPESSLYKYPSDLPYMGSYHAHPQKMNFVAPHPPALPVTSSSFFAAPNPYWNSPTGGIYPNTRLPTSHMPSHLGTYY
Summary of the method: as §1

ELF1 = ELF1 (Homo sapiens, UniProt P32519 1-619); conditions: protein: recombinant; tags: N-terminal GST; dsDNA, one strand shown
Chain of ELF1 (P32519 whole entry): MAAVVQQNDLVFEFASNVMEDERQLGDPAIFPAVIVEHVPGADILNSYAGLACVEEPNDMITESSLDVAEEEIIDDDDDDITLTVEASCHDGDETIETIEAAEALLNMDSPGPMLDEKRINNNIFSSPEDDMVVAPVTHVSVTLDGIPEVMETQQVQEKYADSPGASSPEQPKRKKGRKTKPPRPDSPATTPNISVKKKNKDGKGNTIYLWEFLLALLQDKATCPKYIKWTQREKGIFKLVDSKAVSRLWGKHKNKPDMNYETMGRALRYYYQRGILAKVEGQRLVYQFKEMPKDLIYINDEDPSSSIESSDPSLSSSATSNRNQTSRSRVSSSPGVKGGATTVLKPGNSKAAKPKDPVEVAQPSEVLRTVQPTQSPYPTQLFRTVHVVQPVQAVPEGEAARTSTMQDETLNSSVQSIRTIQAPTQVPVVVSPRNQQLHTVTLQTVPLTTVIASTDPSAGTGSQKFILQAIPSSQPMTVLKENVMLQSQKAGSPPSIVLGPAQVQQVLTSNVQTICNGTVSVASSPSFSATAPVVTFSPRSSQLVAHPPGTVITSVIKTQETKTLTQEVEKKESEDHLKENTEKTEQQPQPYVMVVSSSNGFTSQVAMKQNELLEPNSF
Summary of the method: as §1

EHF = target: T5, EHF (Homo sapiens, UniProt Q9NZC4 1-300); conditions: protein: recombinant; tags: N-terminal GST; dsDNA, one strand shown
T5 sequence: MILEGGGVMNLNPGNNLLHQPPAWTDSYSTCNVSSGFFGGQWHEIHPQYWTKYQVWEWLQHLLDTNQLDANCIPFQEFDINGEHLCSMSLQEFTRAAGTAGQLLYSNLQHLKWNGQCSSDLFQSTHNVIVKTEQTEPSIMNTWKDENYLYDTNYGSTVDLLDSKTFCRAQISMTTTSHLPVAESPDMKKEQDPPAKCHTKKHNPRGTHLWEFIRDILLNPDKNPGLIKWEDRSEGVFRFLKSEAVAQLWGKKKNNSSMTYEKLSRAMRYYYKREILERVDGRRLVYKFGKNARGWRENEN
Summary of the method: as §1

SPI1 = SPI1 (Homo sapiens, UniProt P17947 1-270); conditions: protein: recombinant; tags: N-terminal GST; dsDNA, one strand shown
Summary of the method: as §1

SPIB = SPIB (Homo sapiens, UniProt Q01892 1-262); conditions: protein: recombinant; tags: N-terminal GST; dsDNA, one strand shown
Chain of SPIB (Q01892 whole entry): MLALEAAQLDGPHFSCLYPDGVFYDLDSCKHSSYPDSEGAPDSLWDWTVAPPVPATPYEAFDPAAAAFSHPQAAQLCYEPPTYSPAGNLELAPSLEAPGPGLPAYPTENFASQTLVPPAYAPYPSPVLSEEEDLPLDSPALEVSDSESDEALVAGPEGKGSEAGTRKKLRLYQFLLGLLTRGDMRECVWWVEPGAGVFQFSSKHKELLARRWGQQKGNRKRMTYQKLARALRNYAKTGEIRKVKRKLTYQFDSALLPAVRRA
Summary of the method: as §1

ELK3 = target: T6, ELK3 (Homo sapiens, UniProt P41970 1-407); conditions: protein: recombinant; tags: N-terminal GST; dsDNA, one strand shown
T6 sequence: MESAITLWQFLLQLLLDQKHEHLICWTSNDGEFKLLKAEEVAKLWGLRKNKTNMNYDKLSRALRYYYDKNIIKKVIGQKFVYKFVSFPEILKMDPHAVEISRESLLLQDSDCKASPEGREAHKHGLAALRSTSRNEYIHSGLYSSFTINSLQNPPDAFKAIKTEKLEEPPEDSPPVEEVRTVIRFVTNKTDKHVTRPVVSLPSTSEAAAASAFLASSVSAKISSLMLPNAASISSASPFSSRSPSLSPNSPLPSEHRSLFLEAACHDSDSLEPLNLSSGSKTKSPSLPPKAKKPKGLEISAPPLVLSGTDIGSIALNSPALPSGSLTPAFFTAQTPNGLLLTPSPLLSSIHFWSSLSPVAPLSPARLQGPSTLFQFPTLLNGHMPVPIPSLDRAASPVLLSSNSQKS
Summary of the method: as §1

FEV = target: T7, FEV (Homo sapiens, UniProt Q99581 1-238); conditions: protein: recombinant; tags: N-terminal GST; dsDNA, one strand shown
T7 sequence: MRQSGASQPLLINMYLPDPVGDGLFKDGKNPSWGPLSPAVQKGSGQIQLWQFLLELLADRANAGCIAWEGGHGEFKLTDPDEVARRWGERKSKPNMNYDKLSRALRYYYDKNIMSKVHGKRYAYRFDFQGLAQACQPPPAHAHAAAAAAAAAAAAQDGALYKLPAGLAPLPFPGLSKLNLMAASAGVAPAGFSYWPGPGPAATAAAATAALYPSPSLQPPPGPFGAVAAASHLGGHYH
Summary of the method: as §1

ETV5 = ETV5 (Homo sapiens, UniProt P41161 1-510); conditions: protein: recombinant; tags: N-terminal GST; dsDNA, one strand shown
Chain of ETV5 (P41161 whole entry): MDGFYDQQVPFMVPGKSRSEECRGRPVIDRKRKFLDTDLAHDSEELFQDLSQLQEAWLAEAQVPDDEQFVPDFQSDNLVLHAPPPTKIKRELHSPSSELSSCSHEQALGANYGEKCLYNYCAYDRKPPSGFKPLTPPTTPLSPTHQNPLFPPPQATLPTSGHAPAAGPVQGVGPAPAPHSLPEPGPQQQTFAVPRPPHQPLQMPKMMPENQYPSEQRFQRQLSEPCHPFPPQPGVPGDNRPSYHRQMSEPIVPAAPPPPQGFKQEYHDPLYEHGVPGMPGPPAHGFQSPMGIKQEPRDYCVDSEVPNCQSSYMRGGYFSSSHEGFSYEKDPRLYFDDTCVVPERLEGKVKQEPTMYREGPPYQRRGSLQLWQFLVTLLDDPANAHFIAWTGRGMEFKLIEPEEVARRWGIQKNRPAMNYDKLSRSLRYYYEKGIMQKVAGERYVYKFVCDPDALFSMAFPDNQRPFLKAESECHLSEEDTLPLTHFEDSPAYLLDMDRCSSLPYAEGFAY
Summary of the method: as §1

HSF1 = HSF1 (Homo sapiens, UniProt Q00613 1-529); conditions: protein: recombinant; tags: N-terminal GST; chain copies: 3; dsDNA, one strand shown
Chain of HSF1 (Q00613 whole entry): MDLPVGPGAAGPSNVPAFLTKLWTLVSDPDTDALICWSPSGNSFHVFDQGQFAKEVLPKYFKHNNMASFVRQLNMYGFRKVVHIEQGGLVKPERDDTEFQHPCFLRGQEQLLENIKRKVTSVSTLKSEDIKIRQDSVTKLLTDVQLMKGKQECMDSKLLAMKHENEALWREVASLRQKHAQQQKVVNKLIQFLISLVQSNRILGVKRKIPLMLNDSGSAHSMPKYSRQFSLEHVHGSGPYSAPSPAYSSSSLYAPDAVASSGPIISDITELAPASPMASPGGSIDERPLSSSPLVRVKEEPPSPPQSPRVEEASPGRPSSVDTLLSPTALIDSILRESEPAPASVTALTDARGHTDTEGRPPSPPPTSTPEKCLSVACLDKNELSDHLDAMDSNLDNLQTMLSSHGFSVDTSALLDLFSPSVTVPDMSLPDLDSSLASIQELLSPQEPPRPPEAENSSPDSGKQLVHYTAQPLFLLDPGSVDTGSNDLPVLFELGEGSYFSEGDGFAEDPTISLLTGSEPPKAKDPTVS
Summary of the method: as §1

SPIC = target: T8, SPIC (Homo sapiens, UniProt Q8N5J4 1-248); conditions: protein: recombinant; tags: N-terminal GST; dsDNA, one strand shown
T8 sequence: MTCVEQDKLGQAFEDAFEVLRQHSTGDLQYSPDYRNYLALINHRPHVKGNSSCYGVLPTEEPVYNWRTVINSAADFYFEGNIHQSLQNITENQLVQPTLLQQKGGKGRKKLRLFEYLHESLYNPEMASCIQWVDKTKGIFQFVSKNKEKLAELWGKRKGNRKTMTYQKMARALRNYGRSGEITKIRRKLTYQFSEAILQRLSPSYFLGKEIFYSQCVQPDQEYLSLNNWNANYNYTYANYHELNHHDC
Summary of the method: as §1

ELF4 = ELF4 (Homo sapiens, UniProt Q99607 1-663); conditions: protein: recombinant; tags: N-terminal GST; dsDNA, one strand shown
Chain of ELF4 (Q99607 whole entry): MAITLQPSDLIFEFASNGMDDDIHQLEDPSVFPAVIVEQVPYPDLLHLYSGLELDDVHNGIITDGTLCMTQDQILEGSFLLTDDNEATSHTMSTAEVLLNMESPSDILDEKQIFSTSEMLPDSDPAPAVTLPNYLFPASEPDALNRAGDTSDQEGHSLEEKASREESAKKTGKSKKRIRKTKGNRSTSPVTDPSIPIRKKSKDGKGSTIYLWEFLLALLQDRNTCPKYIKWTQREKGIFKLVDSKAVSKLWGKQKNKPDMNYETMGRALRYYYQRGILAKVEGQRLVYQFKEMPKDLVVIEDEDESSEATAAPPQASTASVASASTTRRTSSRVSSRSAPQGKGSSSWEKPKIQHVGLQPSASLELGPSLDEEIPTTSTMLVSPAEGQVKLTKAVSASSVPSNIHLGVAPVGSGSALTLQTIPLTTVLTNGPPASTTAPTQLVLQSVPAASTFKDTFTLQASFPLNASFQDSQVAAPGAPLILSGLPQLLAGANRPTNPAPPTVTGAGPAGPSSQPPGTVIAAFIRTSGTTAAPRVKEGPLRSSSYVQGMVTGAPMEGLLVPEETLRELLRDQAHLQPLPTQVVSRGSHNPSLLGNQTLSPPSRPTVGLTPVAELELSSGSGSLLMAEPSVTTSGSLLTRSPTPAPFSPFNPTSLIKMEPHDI
Summary of the method: as §1

ELK4 = target: T9, ELK4 (Homo sapiens, UniProt P28324-2 1-405); conditions: protein: recombinant; tags: N-terminal GST; dsDNA, one strand shown
T9 sequence: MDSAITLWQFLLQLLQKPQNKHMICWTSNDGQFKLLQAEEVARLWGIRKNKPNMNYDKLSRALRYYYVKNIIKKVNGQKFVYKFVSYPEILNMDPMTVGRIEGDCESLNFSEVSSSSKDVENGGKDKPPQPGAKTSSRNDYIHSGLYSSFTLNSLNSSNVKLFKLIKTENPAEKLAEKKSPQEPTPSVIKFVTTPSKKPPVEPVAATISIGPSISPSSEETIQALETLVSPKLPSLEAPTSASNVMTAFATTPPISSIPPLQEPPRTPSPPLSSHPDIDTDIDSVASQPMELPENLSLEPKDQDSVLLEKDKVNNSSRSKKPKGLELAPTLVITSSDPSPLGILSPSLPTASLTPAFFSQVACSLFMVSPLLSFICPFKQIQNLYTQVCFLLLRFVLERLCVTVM
Summary of the method: as §1

ETV2 = target: T10, ETV2 (Homo sapiens, UniProt O00321 1-342); conditions: protein: recombinant; tags: N-terminal GST; dsDNA, one strand shown
T10 sequence: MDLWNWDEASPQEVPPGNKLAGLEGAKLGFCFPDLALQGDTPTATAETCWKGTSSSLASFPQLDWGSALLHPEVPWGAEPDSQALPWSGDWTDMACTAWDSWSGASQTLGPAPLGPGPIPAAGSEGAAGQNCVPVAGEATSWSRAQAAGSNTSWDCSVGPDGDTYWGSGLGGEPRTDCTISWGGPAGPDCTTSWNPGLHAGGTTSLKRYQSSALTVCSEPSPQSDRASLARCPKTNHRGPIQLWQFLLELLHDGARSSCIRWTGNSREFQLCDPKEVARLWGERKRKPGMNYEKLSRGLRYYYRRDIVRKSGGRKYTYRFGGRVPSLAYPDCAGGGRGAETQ
Summary of the method: as §1

ELF3 = target: T11, ELF3 (Homo sapiens, UniProt P78545 1-371); conditions: protein: recombinant; tags: N-terminal GST; dsDNA, one strand shown
T11 sequence: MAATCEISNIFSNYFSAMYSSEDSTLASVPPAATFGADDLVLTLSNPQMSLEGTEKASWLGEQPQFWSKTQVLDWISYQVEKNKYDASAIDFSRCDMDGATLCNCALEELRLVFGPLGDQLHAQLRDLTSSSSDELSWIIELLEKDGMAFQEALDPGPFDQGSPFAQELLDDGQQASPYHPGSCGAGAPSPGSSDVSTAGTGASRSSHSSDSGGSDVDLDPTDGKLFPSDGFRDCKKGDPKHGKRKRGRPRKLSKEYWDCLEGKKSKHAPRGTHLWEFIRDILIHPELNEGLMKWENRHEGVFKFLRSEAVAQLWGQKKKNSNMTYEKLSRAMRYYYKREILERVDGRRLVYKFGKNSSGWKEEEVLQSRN
Summary of the method: as §1

CRX = CRX (Homo sapiens, UniProt O43186 1-299); conditions: protein: recombinant; tags: N-terminal GST; dsDNA, one strand shown
Chain of CRX (O43186 whole entry): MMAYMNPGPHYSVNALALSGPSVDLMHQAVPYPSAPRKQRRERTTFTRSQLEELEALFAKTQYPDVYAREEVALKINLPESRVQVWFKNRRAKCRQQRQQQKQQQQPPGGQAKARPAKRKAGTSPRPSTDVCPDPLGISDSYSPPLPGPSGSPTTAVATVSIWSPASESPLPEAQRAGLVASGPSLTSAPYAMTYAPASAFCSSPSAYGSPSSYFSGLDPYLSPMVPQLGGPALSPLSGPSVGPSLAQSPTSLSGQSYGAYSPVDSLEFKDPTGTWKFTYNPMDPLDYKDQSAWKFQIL
Summary of the method: as §1

ETV1 = ETV1 (Homo sapiens, UniProt P50549 1-477); conditions: protein: recombinant; tags: N-terminal GST; dsDNA, one strand shown
Chain of ETV1 (P50549 whole entry): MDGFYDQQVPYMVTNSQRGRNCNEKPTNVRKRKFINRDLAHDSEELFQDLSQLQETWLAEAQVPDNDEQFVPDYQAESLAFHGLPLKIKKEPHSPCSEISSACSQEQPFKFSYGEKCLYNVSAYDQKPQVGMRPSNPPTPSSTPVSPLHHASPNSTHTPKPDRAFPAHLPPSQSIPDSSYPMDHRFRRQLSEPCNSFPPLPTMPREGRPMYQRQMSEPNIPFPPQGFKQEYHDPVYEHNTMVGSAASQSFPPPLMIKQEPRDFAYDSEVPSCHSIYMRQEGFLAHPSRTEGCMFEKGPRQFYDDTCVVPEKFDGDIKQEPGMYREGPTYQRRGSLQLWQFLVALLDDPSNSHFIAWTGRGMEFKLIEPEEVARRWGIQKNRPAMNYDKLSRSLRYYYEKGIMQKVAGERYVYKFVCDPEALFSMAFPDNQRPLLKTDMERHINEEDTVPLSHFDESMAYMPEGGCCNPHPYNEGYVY
Summary of the method: as §1

Sequence: CTGATA
- binding signal (FLI1): 1.15 fold enrichment (6-mer frequency, TF over GST control)
- binding signal (ELK1): 1.17 fold enrichment (6-mer frequency, TF over GST control)
- binding signal (GABPA): 1.27 fold enrichment (6-mer frequency, TF over GST control)
- binding signal (ERG): 1.1 fold enrichment (6-mer frequency, TF over GST control)
- binding signal (ELF1): 1.21 fold enrichment (6-mer frequency, TF over GST control)
- binding signal (EHF): 1.26 fold enrichment (6-mer frequency, TF over GST control)
- binding signal (SPI1): 1.28 fold enrichment (6-mer frequency, TF over GST control)
- binding signal (SPIB): 1.32 fold enrichment (6-mer frequency, TF over GST control)
- binding signal (ELK3): 1.24 fold enrichment (6-mer frequency, TF over GST control)
- binding signal (FEV): 1.14 fold enrichment (6-mer frequency, TF over GST control)
- binding signal (ETV5): 1.18 fold enrichment (6-mer frequency, TF over GST control)
- binding signal (HSF1): 1.18 fold enrichment (6-mer frequency, TF over GST control)
- binding signal (SPIC): 1.11 fold enrichment (6-mer frequency, TF over GST control)
- binding signal (ELF4): 1.19 fold enrichment (6-mer frequency, TF over GST control)
- binding signal (ELK4): 1.35 fold enrichment (6-mer frequency, TF over GST control)
- binding signal (ETV2): 1.15 fold enrichment (6-mer frequency, TF over GST control)
- binding signal (ELF3): 1.13 fold enrichment (6-mer frequency, TF over GST control)
- binding signal (CRX): 1.26 fold enrichment (6-mer frequency, TF over GST control)
- binding signal (ETV1): 1.13 fold enrichment (6-mer frequency, TF over GST control)
